The list shows a part of the results. Active and inactive are the calls of the source. The rule behind the calls is not given here.

Among the data in PubChem BioAssay AID720651 (The Scripps Research Institute Molecular Screening Center, 2013) are IC50 values, retold here.

A short description of this assay: molecules binding r(CAG) RNA repeats, late stage dose response, late-stage follow-up, biochemical, fluorescence, dose response, powder samples (AID 720651). The conditions noted are these: r(CAG) RNA TO-PRO-1 dye displacement.

`O=C1CC(=O)N(Cc2ccccc2)C(=O)N1CCCCCCN1C(=O)CC(=O)N(Cc2ccccc2)C1=O`: the IC50 (as a rule, the concentration that inhibits the measured activity by half) is 1440 nM (active).
